In ChEMBL document CHEMBL2218924, “A broad activity screen in support of a chemogenomic map for kinase signalling research and drug discovery” (Biochem J, 2013) one finds residual activity data, which are given here for 34 compounds.

Tyrosine-protein kinase Yes (Homo sapiens), sequence (P07947 2-543 limits assumed): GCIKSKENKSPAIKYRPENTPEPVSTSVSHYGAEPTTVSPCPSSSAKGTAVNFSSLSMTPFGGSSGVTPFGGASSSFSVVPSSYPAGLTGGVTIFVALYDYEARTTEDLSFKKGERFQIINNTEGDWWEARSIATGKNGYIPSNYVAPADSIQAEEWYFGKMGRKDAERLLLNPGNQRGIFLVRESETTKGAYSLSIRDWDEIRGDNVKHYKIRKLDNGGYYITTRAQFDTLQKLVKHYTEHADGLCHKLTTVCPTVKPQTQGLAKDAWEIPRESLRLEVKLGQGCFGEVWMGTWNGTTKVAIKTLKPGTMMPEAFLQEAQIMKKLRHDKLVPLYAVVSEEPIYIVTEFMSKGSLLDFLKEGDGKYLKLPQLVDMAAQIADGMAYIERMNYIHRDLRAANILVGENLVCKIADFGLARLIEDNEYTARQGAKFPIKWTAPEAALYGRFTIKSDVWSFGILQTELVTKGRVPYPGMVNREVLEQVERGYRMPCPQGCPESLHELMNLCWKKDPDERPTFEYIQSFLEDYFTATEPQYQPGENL

The first assay addresses Tyrosine-protein kinase Yes (Homo sapiens) (UniProt P07947). The following applies: at 1 µM.
For `O=C1Nc2ccc3ncsc3c2/C1=C/c1c[nH]cn1`, the residual activity (as a rule, the signal under treatment as a percentage of the control signal) was determined as 52%.

Turning to `CCn1cnc2c(Nc3cccc(Cl)c3)nc(N[C@@H]3CCCC[C@@H]3N)nc21`, the residual activity was 7%.

With `O=c1[nH]c2ccccc2n1C1CCN(Cc2ccc(-c3nc4cc5[nH]cnc5cc4nc3-c3ccccc3)cc2)CC1`, the residual activity was 99%.

As to `c1cc(-c2cnn3cc(-c4ccc(OCCN5CCCCC5)cc4)cnc23)ccn1`, the residual activity came to 7%.

For `CC(C)[C@H](CO)Nc1nc(Nc2cccc(Cl)c2)c2ncn(C(C)C)c2n1`, the residual activity was 4%.

For the compound `COc1cc2ncnc(Nc3ccc(OCc4ccccc4)cc3)c2cc1OC`, the residual activity is 64%.

Consider `CCc1nc(-c2ccc(OC)cc2)[nH]c1-c1ccncc1`, for which the residual activity amounted to 123%.

Regarding `O=[N+]([O-])/C=C/c1ccc2c(c1)OCO2`, the residual activity came out at 118%.

On to `COc1ccc2c(c1)/C(=C/c1cnc[nH]1)C(=O)N2`, for which the residual activity was found to be 96%.

As to `COC(=O)[C@@]1(O)C[C@H]2O[C@]1(C)n1c3ccccc3c3c4c(c5c6ccccc6n2c5c31)C(=O)NC4`, the residual activity was determined as 11%.

The target is the same in another assay. Conditions: at 10 µM.
For `O=C1Nc2ccc3ncsc3c2/C1=C/c1c[nH]cn1`, the residual activity was found to be 9%.

For `CCn1cnc2c(Nc3cccc(Cl)c3)nc(N[C@@H]3CCCC[C@@H]3N)nc21`, the residual activity came to 1%.

Take `O=c1[nH]c2ccccc2n1C1CCN(Cc2ccc(-c3nc4cc5[nH]cnc5cc4nc3-c3ccccc3)cc2)CC1`: the residual activity was 73%.

Turning to `c1cc(-c2cnn3cc(-c4ccc(OCCN5CCCCC5)cc4)cnc23)ccn1`, the residual activity stood at 0%.

In the case of `C[S+]([O-])c1ccc(-c2nc(-c3ccc(F)cc3)c(-c3ccncc3)[nH]2)cc1` (centres undefined), the residual activity is 45%.

As for `CC(C)[C@H](CO)Nc1nc(Nc2cccc(Cl)c2)c2ncn(C(C)C)c2n1`, the residual activity is 0%.

Consider `COc1cc2ncnc(Nc3ccc(OCc4ccccc4)cc3)c2cc1OC`, for which the residual activity came to 39%.

In the case of `CCc1nc(-c2ccc(OC)cc2)[nH]c1-c1ccncc1`, the residual activity was 101%.

For `O=[N+]([O-])/C=C/c1ccc2c(c1)OCO2`, the residual activity stood at 98%.

On to `N/C(=N\[N+](=O)[O-])N/N=C\c1ccc(-c2cccc([N+](=O)[O-])c2)o1`, for which the residual activity came to 100%.

As for `COc1cc(OC)c(/C=C2\C(=O)Nc3ccccc32)c(OC)c1`, the residual activity stood at 78%.

`COc1ccc2c(c1)/C(=C/c1cnc[nH]1)C(=O)N2`: the residual activity was determined as 19%.

For the compound `COc1ccc2c(c[n+](C)c3c4cc5c(cc4ccc23)OCO5)c1OC`, the residual activity was determined as 84%.

Regarding `COC(=O)[C@@]1(O)C[C@H]2O[C@]1(C)n1c3ccccc3c3c4c(c5c6ccccc6n2c5c31)C(=O)NC4`, the residual activity amounted to 1%.

Another assay has as its target T1, Tyrosine-protein kinase ZAP-70 (Homo sapiens) (UniProt P43403).
T1 sequence (whole entry): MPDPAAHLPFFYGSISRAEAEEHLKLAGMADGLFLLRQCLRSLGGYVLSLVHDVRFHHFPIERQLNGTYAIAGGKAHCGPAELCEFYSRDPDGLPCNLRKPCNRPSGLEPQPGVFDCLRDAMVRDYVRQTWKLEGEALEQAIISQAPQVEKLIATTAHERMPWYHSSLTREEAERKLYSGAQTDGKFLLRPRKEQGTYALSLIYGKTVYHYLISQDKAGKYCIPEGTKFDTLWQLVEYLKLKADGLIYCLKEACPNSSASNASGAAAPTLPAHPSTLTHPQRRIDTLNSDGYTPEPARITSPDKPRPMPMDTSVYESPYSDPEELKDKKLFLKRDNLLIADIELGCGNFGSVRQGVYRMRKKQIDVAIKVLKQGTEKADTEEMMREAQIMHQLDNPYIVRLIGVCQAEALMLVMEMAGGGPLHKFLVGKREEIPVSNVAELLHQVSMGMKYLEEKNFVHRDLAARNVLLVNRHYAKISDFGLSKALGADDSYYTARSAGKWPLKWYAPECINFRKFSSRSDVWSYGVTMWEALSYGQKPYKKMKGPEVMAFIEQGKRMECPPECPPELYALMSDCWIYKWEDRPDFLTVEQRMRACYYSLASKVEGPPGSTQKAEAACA
The following applies: at 1 µM.
`O=C1Nc2ccc3ncsc3c2/C1=C/c1c[nH]cn1`: the residual activity was determined as 102%.

Turning to `CCn1cnc2c(Nc3cccc(Cl)c3)nc(N[C@@H]3CCCC[C@@H]3N)nc21`, the residual activity is 93%.

Consider `O=c1[nH]c2ccccc2n1C1CCN(Cc2ccc(-c3nc4cc5[nH]cnc5cc4nc3-c3ccccc3)cc2)CC1`, for which the residual activity worked out at 123%.

Consider `C[S+]([O-])c1ccc(-c2nc(-c3ccc(F)cc3)c(-c3ccncc3)[nH]2)cc1` (centres undefined), for which the residual activity amounted to 124%.

On to `O=C1NC(=O)c2c1c1c3ccccc3n3c1c1c2c2ccccc2n1C1CCC3O1`, for which the residual activity was 132%.

Take `COc1cc2ncnc(Nc3ccc(OCc4ccccc4)cc3)c2cc1OC`: the residual activity is 112%.

For `CCc1nc(-c2ccc(OC)cc2)[nH]c1-c1ccncc1`, the residual activity turned out to be 119%.

Take `O=[N+]([O-])/C=C/c1ccc2c(c1)OCO2`: the residual activity came to 111%.

`N/C(=N\[N+](=O)[O-])N/N=C\c1ccc(-c2cccc([N+](=O)[O-])c2)o1`: the residual activity was determined as 99%.

For the compound `COc1cc(OC)c(/C=C2\C(=O)Nc3ccccc32)c(OC)c1`, the residual activity was determined as 90%.

Take `O=C1c2ccccc2-c2nc3nnnn3nc21`: the residual activity was found to be 111%.

On to `COc1ccc2c(c[n+](C)c3c4cc5c(cc4ccc23)OCO5)c1OC`, for which the residual activity came out at 119%.

Regarding `COC(=O)[C@@]1(O)C[C@H]2O[C@]1(C)n1c3ccccc3c3c4c(c5c6ccccc6n2c5c31)C(=O)NC4`, the residual activity was 16%.

The target of another assay is T1, Tyrosine-protein kinase ZAP-70 (Homo sapiens). Conditions: at 10 µM.
For the compound `O=C1Nc2ccc3ncsc3c2/C1=C/c1c[nH]cn1`, the residual activity is 101%.

As for `O=C1Nc2ccccc2/C1=C1/Nc2ccccc2/C1=N\OCCC(O)CO` (centres undefined), the residual activity amounted to 98%.

For `CCn1cnc2c(Nc3cccc(Cl)c3)nc(N[C@@H]3CCCC[C@@H]3N)nc21`, the residual activity is 95%.

As for `O=c1[nH]c2ccccc2n1C1CCN(Cc2ccc(-c3nc4cc5[nH]cnc5cc4nc3-c3ccccc3)cc2)CC1`, the residual activity is 98%.

For `c1cc(-c2cnn3cc(-c4ccc(OCCN5CCCCC5)cc4)cnc23)ccn1`, the residual activity worked out at 101%.

For `CC(C)n1cnc2c(NCc3ccccc3)nc(NCCCO)nc21`, the residual activity came out at 119%.

Turning to `Oc1c2ccccc2c2c3c(cccc13)N=N2`, the residual activity was found to be 98%.

As for `C[S+]([O-])c1ccc(-c2nc(-c3ccc(F)cc3)c(-c3ccncc3)[nH]2)cc1` (centres undefined), the residual activity stood at 130%.

Take `COc1cc2nccc(Oc3ccc(NC(=O)Nc4cc(C)on4)c(Cl)c3)c2cc1OC`: the residual activity is 107%.

Regarding `O=C1NC(=O)c2c1c1c3ccccc3n3c1c1c2c2ccccc2n1C1CCC3O1`, the residual activity came out at 125%.

Consider `Cn1nc2c3c(cccc31)C(=O)c1ccccc1-2`, for which the residual activity turned out to be 85%.

Take `Cn1cc(/C=C2\C(=O)Nc3ccc(S(N)(=O)=O)cc32)c2ccccc21`: the residual activity came to 125%.

Turning to `Nc1nccc(-c2c(-c3ccc(F)cc3)ncn2C2CCNCC2)n1`, the residual activity came out at 124%.

On to `CCN(CC)CCNC(=O)c1c(C)[nH]c(/C=C2\C(=O)Nc3ccc(Cl)cc32)c1C`, for which the residual activity was 77%.

For the compound `COc1cc2ncnc(Nc3ccc(OCc4ccccc4)cc3)c2cc1OC`, the residual activity came to 107%.

Take `COc1ccc(-c2cnc3c(-c4ccsc4)cnn3c2)cc1`: the residual activity was found to be 128%.

On to `Cn1sc(=O)n(Cc2ccccc2)c1=O`, for which the residual activity was 96%.

In the case of `CCc1nc(-c2ccc(OC)cc2)[nH]c1-c1ccncc1`, the residual activity was 121%.

For the compound `CN(C)CCCn1cc(C2=C(c3c[nH]c4ccccc34)C(=O)NC2=O)c2ccccc21`, the residual activity was 118%.

For the compound `O=[N+]([O-])/C=C/c1ccc2c(c1)OCO2`, the residual activity turned out to be 127%.

As to `O=C(O)c1ccc2c3c1cccc3c(=O)n1c3ccccc3nc21`, the residual activity amounted to 111%.

As to `N/C(=N\[N+](=O)[O-])N/N=C\c1ccc(-c2cccc([N+](=O)[O-])c2)o1`, the residual activity amounted to 100%.

For the compound `COc1cc(OC)c(/C=C2\C(=O)Nc3ccccc32)c(OC)c1`, the residual activity worked out at 82%.

As for `N#C/C(=C(\N)Sc1ccc(N)cc1)c1ccccc1C(F)(F)F`, the residual activity turned out to be 101%.

Regarding `O=C1c2ccccc2-c2nc3nnnn3nc21`, the residual activity was found to be 120%.

As to `COc1cc2ncnc(Nc3ccc(NC(=O)c4ccccc4)cc3)c2cc1OC`, the residual activity was 104%.

With `O=C1NC(=O)C(c2cn(CCCn3ccnc3)c3ccccc23)=C1Nc1ccccc1`, the residual activity came out at 118%.

Take `COc1ccc2c(c[n+](C)c3c4cc5c(cc4ccc23)OCO5)c1OC`: the residual activity was determined as 95%.

`O=c1cc(-c2cccc3c2Sc2ccccc2S3)oc(N2CCOCC2)c1`: the residual activity came out at 85%.

For the compound `Nc1ncnc2[nH]nc(Nc3ccc(F)cc3)c12`, the residual activity is 98%.

On to `Oc1ccc(Nc2nc(-c3ccc(Cl)cc3)cs2)cc1`, for which the residual activity amounted to 130%.

Regarding `COC(=O)[C@@]1(O)C[C@H]2O[C@]1(C)n1c3ccccc3c3c4c(c5c6ccccc6n2c5c31)C(=O)NC4`, the residual activity worked out at 2%.
